Assay outcomes from PubChem BioAssay.
ALDH1A1 inh – ALDH1A1 (human) enzyme inhibition. P00352. Purified ALDH1A1, NADH fluorescence, propionaldehyde substrate. Potency, µM (series often up to 75.3 µM), for the others: top-dose activity, negative = inhibition, usual class: inhibitors. 220,000 tested, 7.3% active. AID 1030;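 note: potency is the fitted concentration of half-maximal effect; plate controls were no enzyme wells and a reference inhibitor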
IMPase inh – membrane-permeable compound that blocks inositol monophosphatase | P97697 | CHO-M1 cells, IP1 accumulation, HTRF TR-FRET ratio | inhibition (IP1 accumulation), % at 46.1 µM | 120,000 tested, under 10 active; active = well fitted curve in the direction sought with a large enough effect in the signal ratio, not every such curve was filed as active; inconclusive = small, poorly fitted or top-dose-only effect, or a change in a side signal; inactive = no such curve, though single readings can be large or run the other way; the % refers to the signal ratio;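 note: cells stimulated with carbachol in lithium chloride buffer; plate controls were DMSO basal wells for no effect and reference inhibitor wells for full effect; higher means more IMPase inhibition seen as more IP1 and lower FRET ratio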
Target sequence (P97697 whole entry, looked up): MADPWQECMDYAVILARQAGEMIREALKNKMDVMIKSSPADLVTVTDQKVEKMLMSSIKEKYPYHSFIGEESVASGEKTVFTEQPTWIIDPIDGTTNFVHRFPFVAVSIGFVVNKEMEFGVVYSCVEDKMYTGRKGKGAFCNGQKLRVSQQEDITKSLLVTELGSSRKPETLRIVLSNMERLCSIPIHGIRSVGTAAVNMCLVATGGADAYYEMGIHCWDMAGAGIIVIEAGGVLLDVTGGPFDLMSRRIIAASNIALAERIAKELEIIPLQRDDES
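Carbachol-driven Gq signalling in CHO-M1 cells (2000/well) generates IP1. Compounds that block IMPase raise IP1 and so reduce the FRET signal from Eu-anti-IP1 and d2-IP1 after a 10 min room-temperature lysis.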
HPGD block – blocks human HPGD enzyme activity; P15428; purified HPGD, NADH fluorescence kinetic, PGE2 substrate; Potency, µM, inactives show top-dose activity change, negative = inhibition, hits mostly inhibitors; 150,000 tested, 4.3% active; AID 894; note: potency is the fitted concentration of half-maximal effect
Target sequence (P15428 whole entry, looked up): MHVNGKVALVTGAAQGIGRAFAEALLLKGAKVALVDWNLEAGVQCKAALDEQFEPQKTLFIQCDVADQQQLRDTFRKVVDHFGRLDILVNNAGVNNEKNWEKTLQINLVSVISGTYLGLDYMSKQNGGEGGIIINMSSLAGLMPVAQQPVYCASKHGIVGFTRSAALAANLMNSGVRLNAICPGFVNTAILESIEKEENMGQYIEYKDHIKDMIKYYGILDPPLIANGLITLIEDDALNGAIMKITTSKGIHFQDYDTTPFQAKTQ
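20 nM HPGD preincubated 15 min at room temperature with compound in 50 mM Tris-HCl pH 8, 0.01% Tween 20. Started with 1 mM NAD+ and 30 uM prostaglandin E2; NADH fluorescence (360/450 nm) read 5 times over 30-s intervals, last minus first.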
Numbers without * were called inactive; [ ] = another dose, or the depositor's remark. Compounds with a hit are over-represented: about 9% of the library has one in this group of screens. Unless noted, calls come from the whole dose curve; as a rule, active = well fitted inhibition curve with a large enough effect (not every such curve was filed as active); inconclusive = small, poorly fitted or top-dose-only effect, or another doubt; inactive = no such curve, though single readings can be large or run the other way. Unless noted, % is set by controls: 0 for no effect and ±100 for the full control effect.

How did O=C(N/N=C/c1ccccn1)c1[nH]c2ccc([N+](=O)[O-])cc2c1-c1ccccc1 do in these assays?
ALDH1A1 inh: 4.5µM*

What do the screens show for `CCc1nc(Nc2ccc3c(c2)OCCO3)c2oc3ccccc3c2n1`?
ALDH1A1 inh: 25µM*; IMPase inh: 4; HPGD block: -22%

What do the screens show for `O=[N+]([O-])c1cccc(/C=C/c2nc3ccc([N+](=O)[O-])cc3[nH]2)c1`?
ALDH1A1 inh: 9%; IMPase inh: -1; HPGD block: -5%

Results for CCc1ccccc1NC(=O)Cn1c(=O)n(-c2ccc(C)cc2)c(=O)c2cc(OC)c(OC)cc21 ?
IMPase inh: 5

How did COc1ccc(C(=O)NC(=S)NCc2ccccc2)cc1 do in these assays?
ALDH1A1 inh: 22µM*; IMPase inh: 4; HPGD block: -9%

Results for Cc1ccc(/C=N/Nc2nnc(Cc3ccccc3)c(=O)[nH]2)o1 ?
ALDH1A1 inh: 17%

Results for O=C1CN(C(=O)COC(=O)c2cccnc2Cl)c2ccccc2N1 ?
ALDH1A1 inh: 6%

Results for Fc1ccc(Oc2cnc3ccccc3n2)cc1 ?
ALDH1A1 inh: 0%

How did CCCN=C1NC(=O)C(CC(=O)NCCc2ccccc2)S1 (centres undefined) do in these assays?
ALDH1A1 inh: 28µM*

Results for O=C(CSc1nc2ccccc2c(=O)n1Cc1ccco1)NCc1ccco1 ?
ALDH1A1 inh: 25µM*; IMPase inh: -11; HPGD block: -21%

What do the screens show for `COc1ccc(N(CC(=O)N2CCCCC2)S(=O)(=O)c2ccc(OC)c(OC)c2)cc1`?
IMPase inh: -6

Results for COC(=O)c1ccc(CS(=O)(=O)c2ccccc2C)o1 ?
ALDH1A1 inh: 2.2µM*; IMPase inh: 15; HPGD block: -13%

Results for CCCCNC(=O)CCn1nc(-c2ccccc2)ccc1=O ?
ALDH1A1 inh: 6%; IMPase inh: 7; HPGD block: -7%

Results for CC1(C)CC(=O)C2=C(C1)OC(N)=C(C#N)C2c1ccccc1 (centres undefined) ?
ALDH1A1 inh: 14µM*; IMPase inh: 3; HPGD block: -17%

What do the screens show for `COc1ccc(-c2noc(CN3CCN(c4ccccc4F)CC3)n2)cc1OC`?
ALDH1A1 inh: inconclusive; IMPase inh: 8; HPGD block: -13%

How did CCOc1cc(-c2nc(-c3ccc(-c4ccccc4)nc3OCC)no2)cc(OCC)c1OCC do in these assays?
IMPase inh: 2

What do the screens show for `CC12CN(Cc3ccccc3)CC(C)(CN(Cc3ccccc3)C1)C2=O`?
ALDH1A1 inh: 4%

Results for O=C(O)Cc1ccc(C(=O)c2ccccc2)s1 ?
ALDH1A1 inh: -12%; IMPase inh: -10; HPGD block: inconclusive

How did CC1CCC(C(C)C)[C@H](OC(=O)c2ccccc2)C1 (some centres undefined) do in these assays?
ALDH1A1 inh: -11%; HPGD block: -6%

Results for Nn1c(N2CCCCC2)nc2ccccc21 ?
ALDH1A1 inh: 8%; IMPase inh: 5; HPGD block: -4%

Results for COc1ccc(C(=O)N2CCC[C@@]3(CCN(C)C3)C2)cc1 ?
ALDH1A1 inh: -8%; HPGD block: -12%

How did CCc1ccccc1N(C(C)=O)c1nc(CN=C=S)cs1 do in these assays?
ALDH1A1 inh: -6%

Results for CCN(CC)C(=O)CSc1nnc(-c2ccccn2)n1-c1ccc(C)c(C)c1 ?
ALDH1A1 inh: 2%; IMPase inh: -1; HPGD block: -3%

How did Cc1ccc2c(c1)N(CC(=O)NCc1ccco1)C(=O)CO2 do in these assays?
ALDH1A1 inh: -1%; IMPase inh: 1; HPGD block: -3%

What do the screens show for `CCn1c(CCCCc2n[nH]c(=S)n2CC)n[nH]c1=S`?
ALDH1A1 inh: 7%

What do the screens show for `Cc1cc([N+](=O)[O-])ccc1NCc1ccccc1[N+](=O)[O-]`?
ALDH1A1 inh: 18µM*

How did COc1ccc(-n2c(Cc3cccn3C)nnc2SCC(=O)Nc2ccc(Cl)cc2)cc1 do in these assays?
ALDH1A1 inh: 4µM*; IMPase inh: 0; HPGD block: -11%

How did Cc1ccc(C(C(=O)NCc2ccc(F)cc2)N(CCCO)C(=O)C2COc3ccccc3O2)o1 (centres undefined) do in these assays?
ALDH1A1 inh: -13%

What do the screens show for `O=C1c2ccccc2C(=O)C12OC2c1ccc(Cl)cc1` (centres undefined)?
ALDH1A1 inh: 0.79µM*; HPGD block: -20%

What do the screens show for `Cn1nccc1-c1cc(Cl)cc(Cl)c1O`?
ALDH1A1 inh: -10%

What do the screens show for `CCOC(=O)c1ccc(CC(=O)c2oc3cc(O)ccc3c2C)o1`?
ALDH1A1 inh: inconclusive; IMPase inh: -4; HPGD block: inconclusive

What do the screens show for `CCOc1ccc2nc(CN3CCN(Cc4ccsc4)C(CCO)C3)ccc2c1` (centres undefined)?
ALDH1A1 inh: -10%

Results for COc1ccc(S(=O)(=O)N/N=C(/C)c2ccc(Cl)cc2)cc1 ?
ALDH1A1 inh: inconclusive; IMPase inh: -1; HPGD block: 0%

Results for COc1ccc(Nc2cnn(-c3nc4ccccc4s3)c(=O)c2Cl)cc1 ?
ALDH1A1 inh: 8.9µM*; HPGD block: -24%

How did O=C(/C=C/c1ccccc1)c1ccccc1 do in these assays?
ALDH1A1 inh: -13%; HPGD block: -23%

How did CC(C)(CO)NC(=O)Nc1ccc(Cl)c(Cl)c1 do in these assays?
ALDH1A1 inh: 2%

Results for O=c1[nH]c(/C(Cl)=C/c2c(F)cccc2Cl)nc2cc(Cl)ccc12 ?
ALDH1A1 inh: 1%; HPGD block: inconclusive

What do the screens show for `CN(C)C(=S)c1ccccc1`?
ALDH1A1 inh: 7.1µM*

How did COC(=O)C1=C(N)OC2=C(C(=O)CC(C)(C)C2)C1c1cccs1 (centres undefined) do in these assays?
ALDH1A1 inh: -11%; IMPase inh: -4; HPGD block: 22µM*

Results for O=C(CSc1nc(C2CC2)nc2ccccc12)NCc1ccc2c(c1)OCO2 ?
ALDH1A1 inh: 3%; IMPase inh: -7; HPGD block: -9%

How did COc1cc2c(Cc3c4c5c(cc(OC)c(OC)c5c5c(OC)c(OC)ccc35)CCN4C)c3c4c(cc(OC)c(OC)c4c2cc1OC)CCN3C do in these assays?
ALDH1A1 inh: inconclusive; IMPase inh: -2; HPGD block: inconclusive

How did O=C(Nc1ccncc1)c1cccc(F)c1 do in these assays?
ALDH1A1 inh: 6%; IMPase inh: 0; HPGD block: 1%

How did COc1ccc(C(C)(C)C)cc1S(=O)(=O)N1CCN(C)CC1 do in these assays?
ALDH1A1 inh: inconclusive; IMPase inh: -3; HPGD block: -8%

Results for CC(C)(C)c1ccc(O)c(O)c1 ?
ALDH1A1 inh: 0.89µM*; HPGD block: 10µM*

Results for COc1ccc(-c2noc(CCC(=O)Nc3cc(OC)ccc3OC)n2)cc1 ?
ALDH1A1 inh: 7.1µM*; IMPase inh: 6; HPGD block: -14%

How did COc1ccc(C(=O)N2CCC3(CC2)CN(CC(C)C)C3)cc1 do in these assays?
ALDH1A1 inh: 0%; HPGD block: -13%
